Assay outcomes: PubChem BioAssay, National Center for Advancing Translational Sciences (NCATS)
TGFb SMAD3 inh: qHTS for Inhibitors of TGF-b; HepG2 CAGA-GFP TGF-b/SMAD3 reporter, GFP fluorescence, 18 h; TGF-beta stimulated, 500 pg/mL final; 410,000 compounds, 1.2% hits; Potency, µM (highest dose often 46.1 µM), for the others: at the highest dose activity, negative = inhibition, hits mostly inhibitors; AID 588855, 2011; also: % is scaled to controls: 0 for no effect and ±100 for the full control effect; nearly all actives have a fitted effect of over 65% in size
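Cell-based qHTS in HEPG2 carrying a CAGA-GFP Smad reporter; compounds added before 500 pg/mL final TGF-beta, 18 h incubation at 37 degrees C, GFP fluorescence quantified per cell by imaging cytometry.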
TDP1 cell CPT: qHTS for Inhibitors of human tyrosyl-DNA phosphodiesterase 1 (TDP1): qHTS in cells in presence of CPT. 420,000 compounds, 12% hits. Potency, µM (titrated, usually from 46.2 µM), for inactives: top-dose activity change, negative = growth inhibition, most hits filed as inhibitors. chicken DT40 Tdp1-/-;hTDP1 cells + 20 nM CPT, ATP luminescence, 48 h; also: % is scaled to controls: 0 for no effect and ±100 for the full control effect; nearly all actives have a fitted effect of over 55% in size
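Chicken DT40 Tdp1-/- cells stably complemented with human TDP1 were seeded at 400 cells/well in medium containing 20 nM camptothecin, exposed to pin-transferred compounds, and grown at 37 °C for at least 48 hr. Viability was read as ATP luminescence.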
HepG2 viability: qHTS for Inhibitors of TGF-b: Cytotox Counterscreen | HepG2 CAGA-GFP viability, ATP luminescence, 18 h | AID 588856, 2011 | Potency, µM (titrated, usually from 46.1 µM), for inactives: at the top dose activity change, negative = cytotoxicity, usual class: cytotoxic | 410,000 compounds, 0.76% hits
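HepG2 CAGA-GFP cells (1000/well, DMEM with 1% FBS) received compound, then TGF-beta at 500 pg/mL final, and were incubated 18 hours at 37 degrees C. Viability was read by CellTiter-Glo luminescence. Media-only wells were set as complete cell-killing and DMSO as no toxicity.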
ATXN2 expr inh: Primary qHTS for Inhibitors of ATXN expression. HEK-293 ATXN2-luciferase reporter, luminescence, 24 h. Potency, µM (titrated, usually from 57 µM), for inactives: top-dose activity change, negative = inhibition, hits mostly inhibitors. 360,000 compounds, 0.72% hits; also: % is scaled to controls: 0 for no effect and ±100 for the full control effect; nearly all actives have a fitted effect of over 55% in size
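qHTS (up to 57 uM final) was run with 24 h compound exposure of reporter cells at 37 °C. Each well was multiplexed: SteadyGlo luminescence measured ATXN2-luciferase expression after a fluorogenic Gly-Phe-AFC viability readout (25 uM final).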
S2 tox: Viability Counterscreen for Primary qHTS for Inhibitors of ATXN expression; Potency, µM (top dose mostly 56.7 µM), usual class: cytotoxic; 400,000 compounds, 0.49% hits; AID 651635, 2014; S2 cells (HEK-293 line with an ATXN2-luciferase reporter) viability, CellTiter-Fluor protease fluorescence, 24 h; also: nearly all actives have a fitted effect of over 40% in size
TDP1 cell noCPT: qHTS for Inhibitors of human tyrosyl-DNA phosphodiesterase 1 (TDP1): qHTS in cells in absence of CPT. DT40 Tdp1-/- hTDP1 cells, no CPT, ATP luminescence, 48 h. Potency, µM (highest dose often 46.2 µM), inactives show at the top dose activity change, negative = growth inhibition, hits mostly inhibitors. 420,000 compounds, 15% hits. AID 686978, 2013; also: % is scaled to controls: 0 for no effect and ±100 for the full control effect; nearly all actives have a fitted effect of over 55% in size
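Compound effects on proliferation are scored in DT40 Tdp1-/-;hTDP1 cells in the absence of CPT. ATP levels (CellTiter-Glo luminescence) are recorded after a ≥48 hr, 37 °C incubation.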
* hit, by the source's call; i = inactive; ? = inconclusive; . = no result shown; ! = not active in a repeat; [ ] = remark or other dose. Compounds with a hit are over-represented: about 17% of the library has one in this group of screens. Calls follow the shape of the dose curve; as a rule, active = well fitted curve in the direction sought with a large enough effect; inconclusive = small, poorly fitted or top-dose-only effect, or another doubt; inactive = no such curve, though single readings can be large; an effect the other way counts as inactive or inconclusive. Potency is read from the fitted curve at half-maximal effect.

SMILES	TGFb SMAD3 inh	TDP1 cell CPT	HepG2 viability	ATXN2 expr inh	S2 tox	TDP1 cell noCPT
CC(=O)NC1=NN(C(C)=O)C(C)(CCS(=O)(=O)c2ccc(Br)cc2)S1 (centres undefined)	?	-4%	-1%	1%	i	1%
O=C(NCCC1=CCCCC1)c1ccc2c(=O)n3nc(Nc4ccccc4)sc3nc2c1	-2%	2.3µM*	5%	.	.	3.7µM*
Cc1ccc(C2OC3=C(C(=O)CC(C)(C)C3)C(N)=C2C#N)o1 (centres undefined)	21%	10%	2%	-8%	i	0%
CC(=O)c1cccc(NC(=O)C2CCN(S(=O)(=O)c3ccc4[nH]c(=O)ccc4c3)CC2)c1	-2%	7%	-13%	5%	i	16%
CC(=O)Nc1ccc(/C=N/Nc2nc3ccccc3[nH]2)cc1	?	-30%	-76%	.	?	-9%
CC(=O)Nc1ccc(N=C(C2=C(O)c3ccccc3C2=O)c2ccccc2)cc1	-17%	3.3µM*	-22%	.	?	?
O=C(OCc1ccccc1)N1CCN(C(c2ccnc3ccccc23)c2nnnn2-c2ccc3c(c2)OCCO3)CC1 (centres undefined)	.	23µM*	.	-8%	i	8.2µM*
CN(C)c1cccc(C(=O)Nc2ccc(-c3nc4ccccc4s3)cc2)c1	-13%	?	-30%	67%	?	13µM*
COC(=O)[C@@]12C[C@@H](CC(=O)NCCCCc3ccccc3)C(=O)N(Cc3cccc4ccccc34)C1=CCC(C)(C)C2	.	?	.	.	.	21µM*
CCCC(=O)c1ccc(N2CCN(S(=O)(=O)c3ccc(C)cc3)CC2)c(F)c1	-17%	?	-5%	-18%	i	7.1µM*
O=C(c1ccccc1)c1ccc2nc(-c3ccc(NC(=O)c4ccccc4F)cc3)[nH]c2c1	?	3.7µM*	-45%	-30%	?	3.3µM*
CC(=O)c1ccc(N2CCC(C)CC2)c(F)c1	-2%	-21%	-1%	11%	i	-2%
CCN1CCN(Cc2ccc(NC(=O)c3cc(NC(=O)C(=O)c4c[nH]c5ccccc45)cc(OC)c3)cc2C(F)(F)F)CC1	?	23µM*	11µM*!	14µM*!	16µM*	21µM*
COc1ccc(NC(=S)Nc2cccc(C(F)(F)F)c2)c(C)c1	-13%	-28%	-12%	4%[11.3 µM]	i	-13%
CSc1ccc(CN2CCC(C)(Oc3cnc(Cl)c4ccccc34)C2)cc1 (centres undefined)	5%	?	-10%	-5%	i	?
CCOC(=O)c1c(O)c2cc(Cl)ccc2n(CC)c1=O	-1%	1%	-18%	-4%	i	-23%
CCCCN(C)C(=O)C1CCN(Cc2ccc(OCc3ccccc3)cc2)CC1	-26%	?	-33%	-3%	i	16µM*
COc1cc(C2C=C(c3cccs3)Nc3ncnn32)cc(OC)c1OC (centres undefined)	55%	0.82µM*	1%	?	.	0.65µM*
CCCNc1nc(Nc2ccc(C)cc2)nc(N2CCCC2)n1	0%	23µM*	-30%	-27%	?	21µM*
